This passage reports growth results from PubChem BioAssay (NCI).

The structures appear in SMILES notation. This is part of a sample that, as a whole, favours compounds with a hit. Of some 83,000 tested, about 20% had one in any assay.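 Step 1: grow cells in 96-well plates. Step 2: add test compound at a single concentration. Step 3: incubate 48 h. Step 4: record percent growth.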 Unmarked numbers belong to inactive results. The source made the active and inactive calls. Rule for the calls: active = growth percent below 10; inactive = the rest.

In this test the test system is T-47D breast. Description: NCI-60 one-dose screen, 48 h (100 = growth as untreated, 0 = no growth, -100 = all killed). As to conditions: 10 µM unless noted.
Take `C=C(C)[C@@H]1CC[C@]2(C(=O)OC)CC[C@]3(C)[C@H](CC[C@@H]4[C@@]5(C)CC/C(=N\OCCC(=NCCC#N)NOCCC#N)C(C)(C)[C@@H]5CC[C@]43C)[C@@H]12`: the growth is 15.1% [100 µM]. For `CCCCN(CC)CC(CC)Nc1cc(OC)cc2cccnc12` (stereo not drawn), the growth is 110%.

In the case of `COc1ccccc1S(=O)Nc1ccccc1` (stereo not drawn), the growth is 107%. Regarding `COc1cc(Cl)cc(-c2nn(C(=O)NS(=O)(=O)c3ccccc3)cc2-c2ccncc2)c1`, the growth is 92.5%.

For the compound `COc1ccc(CC(C#N)c2ccc(Cl)cc2)cc1` (stereo not drawn), the growth was 98.2%.

In the case of `COc1cc2c(c(OC)c1OC)-c1cc(I)c(O)cc1[C@@H](NC(C)=O)CC2`, the growth is 69.5%. Under `O=C(O)CSCc1nnc2n(Cc3ccccc3)c(=O)c3c4c(sc3n12)CCCC4` stands 85%. Under `COc1ccc(C2NC(=O)C(C#N)c3c2sc2c(F)cccc32)cc1` (stereo not drawn) stands 80.2%; under `CCN=C1C=CC(=C(c2ccc(N(CC)CC)cc2)c2ccc(N(CC)CC)cc2)c2ccccc21`, -45.7% (active); under `CC1(C)C(=NO)C(C)(C)C1=NO`, 121%.

For the compound `Cc1cc(SC#N)ncn1`, the growth is 104%. For the compound `COCc1nc2ccccc2[nH]1`, the growth was 104%. Under `CCN1CCN(CC(=O)Nc2nc3ccc(NCc4ccc(Cl)cc4)cc3s2)CC1` stands 50.6%; under `C=C(C)C1CCC2(C(=O)O)CCC3(C)C(CCC4C5(C)CCC(OC(=O)NCc6ccccc6)C(C)(C)C5CCC43C)C12` (stereo not drawn), 33.9%; under `CCc1ccc(C2=C/C(=C/c3ccccc3)C(=O)N2CCc2ccc(S(N)(=O)=O)cc2)cc1`, 97.8%. Take `CCN(CC)c1ccc2cc(NC(=O)OCCNC(=O)CCNC(=O)[C@H](CC(C)C)NC(=O)C(C)(C)NC(=O)C(C)(C)NC(=O)[C@H](CC(C)C)NC(=O)CCNC(=O)C(C)(C)NC(=O)[C@H](CC(C)C)NC(=O)CCNC(=O)[C@@](C)(CC)NC(=O)[C@H](C)NC(=O)CCNC(=O)C(C)(C)NC(=O)[C@H](C)NC(=O)[C@@H]3CCCN3C(=O)[C@@](C)(CC)NC(=O)[C@H](Cc3ccccc3)NC(=O)C3CCCN3C(=O)C(C)(C)NC(=O)C3CCCN3C(=O)C(C)(C)NC(C)=O)c(=O)oc2c1` (stereo partly drawn): the growth is -71.4% (active). Under `COC(=O)c1cc2c(=O)[nH]cc3c2c(n1)CCC3` stands 91.9%. Next, `C=C(CC(=O)OC)C(C)=O`: 108%; `COc1ccc2c(c1)c(-c1noc(C(=O)c3cn(C)c4ncc(Br)cc34)n1)cn2C`: 49.7%. Next, `CC(C)(C)OC(=O)N1C=C/C(=C\Cn2cc(-c3ccccc3)nn2)CC1`: 41.1%.

As for `COc1cc2c(c(OC)c1OC)-c1ccc(NNC(N)=S)c(=O)cc1[C@@H](NC(C)=O)CC2`, the growth is 70.7%. Under `CC(C)OC(=O)Nc1cc(F)ccc1F` stands 94.8%. On to `C=C(C)[C@@H]1CC[C@]2(C)[C@H](CC[C@@H]3[C@@H]([C@@](C)(O)CCC=C(C)C)CC[C@]32C)[C@@]1(C)CCC(=O)O`, for which the growth is 17% [100 µM].

As to `COc1cc(-c2cc(-c3ccc(Nc4ncnc5cc(Cl)ccc45)cc3)nc(N3CCCCC3)n2)cc(OC)c1OC`, the growth is 91.3%. Under `Cc1ccc(NC(=S)/N=c2/n(-c3ccccc3)nc3n2CCN3C2=NCCN2)cc1` stands 92.2%. Next, `COc1c(B(O)O)cccc1-c1nc2ccc3[nH]ncc3c2c2c1CCC2`: 48%; `O=C1Nc2ccccc2/C1=C/C(=O)c1ccc(N2CCCC2)cc1`: 40.5%; `COc1cc(C(=O)/C=C/c2c(-c3ccc(F)cc3)nc3sccn23)cc(OC)c1OC`: 19.8%. Next, `COc1ccc(C2CC(c3cc(OC)c(OC)c(OC)c3)=NN2C(C)=O)cc1OCC(=O)Nc1nc2ccc(C(F)(F)F)cc2s1` (stereo not drawn): 67.5%; `CN(C)c1cc(NN=C(c2ccc(O)cc2)c2ccc(O)cc2)c([N+](=O)[O-])cc1[N+](=O)[O-]`: 19.1%; `CC[C@@](C)(NC(=O)[C@H](C)NC(=O)CCNC(=O)C(C)(C)NC(=O)[C@H](C)NC(=O)[C@@H]1CCCN1C(=O)[C@@](C)(CC)NC(=O)[C@H](Cc1ccccc1)NC(=O)C1CCCN1C(=O)C(C)(C)NC(=O)C1CCCN1C(=O)C(C)(C)NC(C)=O)C(=O)NCCC(=O)N[C@@H](CC(C)C)C(=O)NC(C)(C)C(=O)NCCC(=O)N[C@@H](CC(C)C)C(=O)NC(C)(C)C(=O)NC(C)(C)C(=O)N[C@@H](CC(C)C)C(=O)NCCC(=O)NCO` (stereo partly drawn): -66.9% (active). On to `CCN(CCNc1ccc(C)c2sc3cc(Cl)ccc3c(=O)c12)CC(C)O` (stereo not drawn), for which the growth is 31.7%. As to `CC1(C)CC[C@]23CC[C@]4(C)[C@H](CC[C@@H]5[C@@]6(C)C/C(=C/c7cccnc7)C(=O)C(C)(C)[C@@H]6CC[C@]54C)[C@H]2[C@H]1OC3=O`, the growth is 23.5% [100 µM]. With `Cc1ccc(-n2nc3n(/c2=N\C(=O)NS(=O)(=O)c2ccc(C)cc2)CCN3C2=NCCN2)cc1`, the growth is 78.3%. Under `O=C1Nc2ccccc2/C1=C/C(=O)c1ccc(N2CCOCC2)cc1` stands 81.1%. For the compound `Nc1ccc(NC(=O)c2ccccc2)c2c1C(=O)c1ccccc1C2=O`, the growth is 107%.

In the case of `CN(C)CCOc1ccc(/C(=C(/CCCl)c2ccccc2)c2ccccc2)cc1`, the growth was 25.6%.

Take `CC[C@@H]1NC(=O)[C@@H]2CCCCN2C(=O)[C@@H]2CCCN2C(=O)[C@@H](NC(=O)[C@H](Cc2cc(F)cc(F)c2)NC(=O)Nc2ccc(C3CC3)cc2F)[C@H](C)OC(=O)[C@@H]2C[C@@H](C)CN2C1=O`: the growth was 7.13% (active).
